Source: PubChem BioAssay
The list is not random: actives were taken first. Their share in the collection is about 12%.
BAZ2B block – blocks human BAZ2B; AID 504333; 360,000 compounds, 4.4% hits; AlphaScreen BAZ2B-H3K14Ac peptide displacement; Q9UIF8; Potency, µM (titrated, usually from 114 µM), without a hit: at the top dose activity change, negative = inhibition, most hits filed as inhibitors; note: % is set by controls: 0 for no effect and ±100 for the full control effect; nearly all actives have a fitted effect of over 60% in size
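BAZ2B 50 nM plus b-H3(5-23)K14Ac 50 nM, PBS pH 7.4/0.01% Tween-20, 30 min RT; compound added (max 110 uM), 30 min RT; streptavidin donor/Ni-chelate acceptor beads 10 ug/mL final, 20 min dark; AlphaScreen read.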
JMJD2A Tudor – blocks the human JMJD2A Tudor domain. O75164. AlphaScreen JMJD2A-Tudor / H3K4me3 peptide binding. Potency, µM (highest dose often 114 µM), for the others: at the highest dose activity change, negative = inhibition, actives largely listed as inhibitors. 390,000 compounds, 4.4% hits. AID 504339; note: % is set by controls: 0 for no effect and ±100 for the full control effect; nearly all actives have a fitted effect of over 50% in size
G9a block – inhibitors of human histone lysine methyltransferase G9a; Q96KQ7; G9a H3K9 monomethylation, AlphaScreen, 2 h; Potency, µM (top dose mostly 102 µM), without a hit: top-dose activity, negative = inhibition, usual class: inhibitors; 350,000 compounds, 8.8% hits; AID 504332; note: % is set by controls: 0 for no effect and ±100 for the full control effect; nearly all actives have a fitted effect of over 75% in size
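Enzyme 20 nM + cpd, 15 min RT; add b-H3K9 pep 500 nM / SAM 20 uM; 2 h RT; anti-H3K9me1 Ab 0.5 ug/mL + SA donor / anti-rabbit acceptor beads 20 ug/mL each, 10 min; AlphaScreen read.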
HP1b binding inh – blocks HP1-beta chromodomain binding to methylated histone tails; P83916; AlphaScreen HP1-beta / biotin-H3K9me3 peptide binding; Potency, µM (series often up to 114 µM), without a hit: at the highest dose activity change, negative = inhibition, actives largely listed as inhibitors; 390,000 compounds, 0.56% hits; AID 540317; note: nearly all actives have a fitted effect of over 70% in size
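HP1-beta protein (50 nM final) preincubated 30 min at room temperature with biotinylated H3(1-18)K9me3 peptide (50 nM) in PBS pH 7.4, 0.01% Tween-20, then compound added for 30 min. AlphaScreen streptavidin donor/nickel chelate acceptor beads (10 ug/mL final), 30 min dark, luminescence read.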
Sfp inh – blocks B. subtilis Sfp PPTase activity | 310,000 compounds, 3.5% hits | Biochemical Sfp PPTase activity, qHTS | Q9F4F7 | Potency, µM, for the others: largest response in the series, negative = inhibition, usual class: inhibitors;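 note: the enzyme is Sfp with the accession as filed and its product quenches rhodamine fluorescence; 0% = enzyme reaction without inhibitor and -100% = no enzyme wells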
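Fluorescence-quenching assay: 15 nM Sfp-PPTase preincubated 15 min at room temperature with compound, then 5 uM rhodamine-CoA and 12.5 uM BHQ-2-labelled YbbR peptide added. Fluorescence (ex 525/em 598 nm) read at start and after 30 min; difference gives rate.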
L3MBTL1 block – blocks human L3MBTL1. AlphaScreen L3MBTL1–H3K9me1 peptide binding. Q9Y468. Potency, µM (doses to about 57.1 µM), without a hit: at the highest dose activity, negative = inhibition, most hits filed as inhibitors. 230,000 compounds, 0.66% hits; note: % is set by controls: 0 for no effect and ±100 for the full control effect; nearly all actives have a fitted effect of over 60% in size
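AlphaScreen proximity signal between nickel-chelate acceptor and streptavidin donor beads (final 10 ug/mL) reports binding of 50 nM L3MBTL1 to 75 nM biotin-H3 K9me1 peptide; complex incubated with compounds 30 min at room temperature; cefsulodin titration as control.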
* hit, by the source's call; [ ] = remark or other dose. Calls come from the whole dose curve; as a rule, active = well fitted curve in the direction sought with a large enough effect; inconclusive = small, poorly fitted or top-dose-only effect, or another doubt; inactive = no such curve, though single readings can be large; an effect the other way counts as inactive or inconclusive. Potency is the fitted concentration of half-maximal effect.

CC(CNCCCn1ccc(NC(=O)OCc2ccccc2)nc1=O)c1ccccc1 (configuration not stated) was read as JMJD2A Tudor -14.5% and HP1b binding inh 27.9%.
Screening c1ccc(CN2CCC(N3CCN(Cc4ccc5c(c4)OCO5)CC3)CC2)cc1 returned BAZ2B block 0.8%, JMJD2A Tudor -2.5%, G9a block -8.9%[59 µM], HP1b binding inh 9.7% and Sfp inh 0.0%.
Screening CSCCC(N)C(=O)NC(CC(C)C)C(=O)NC(Cc1ccccc1)C(=O)O (configuration not stated) returned Sfp inh -10.3%.
COc1ccc2nc(SCC(=O)Nc3cc(OC)c(OC)cc3C(=O)O)c(C)cc2c1 was read as BAZ2B block -30.8%, JMJD2A Tudor inconclusive, G9a block 56.2µM*, HP1b binding inh 19.6%, Sfp inh 79.4µM* and L3MBTL1 block -9.8%.
`BrC(=C\c1ccccc1)/C=N/N1CCN(c2ccccc2)CC1` gave BAZ2B block inconclusive, JMJD2A Tudor -29.3%, G9a block 20µM*, HP1b binding inh -29.7%, Sfp inh 44.7µM* and L3MBTL1 block -10.2%.
CC1Cc2ccccc2N1Cc1nc2scc(-c3cccs3)c2c(=O)[nH]1 (configuration not stated) was read as BAZ2B block -32.5%, JMJD2A Tudor -15.2%, G9a block 44.7µM*, HP1b binding inh 22.2%, Sfp inh 6.9% and L3MBTL1 block -1.3%.
For CC(=O)Nc1ccc(NC(=O)C(Cc2ccccc2)NS(=O)(=O)c2ccc3c(c2)oc(=O)n3C)cc1 (configuration not stated) the results were BAZ2B block -16.1%, JMJD2A Tudor 3.4%, G9a block inconclusive and HP1b binding inh 45.3%.
For COc1ccc(C2CC(c3ccc4ccccc4c3)=NN2C(=O)CN2CCC(C(N)=O)CC2)cc1 (configuration not stated) the results were BAZ2B block -27.1%, JMJD2A Tudor inconclusive, G9a block inconclusive, HP1b binding inh -17.9%, Sfp inh inconclusive and L3MBTL1 block -12.9%.
`CC(c1ccccc1)N1C(=O)/C(=C/c2ccncc2)SC1=S` (configuration not stated) gave BAZ2B block 15.8µM*, JMJD2A Tudor 15.8µM*, G9a block 28.2µM*, HP1b binding inh inconclusive, Sfp inh -29.8% and L3MBTL1 block inconclusive.
`O=[N+]([O-])c1cc(S(=O)(=O)NC2=NCCCCC2)ccc1NCC1CCCCC1` gave JMJD2A Tudor 44.7µM*, G9a block 44.7µM*, HP1b binding inh -14.1% and Sfp inh -3.5%.
For CCc1ccc(-c2nc(CN3CCC(C(=O)NCCc4ccc(Cl)cc4)CC3)c(C)o2)cc1 the results were BAZ2B block -12.0%, JMJD2A Tudor -13.5%, G9a block -8.7%[59 µM] and HP1b binding inh 30.4%.
`CC1CC2C3CCC4=CC(=O)C=C[C@@]4(C)[C@]3(F)C(O)C[C@]2(C)[C@]1(O)C(=O)COP(=O)(O)O` (some centres not stated) gave G9a block -1.0%[2.33 µM] and Sfp inh 3.5%.
For Cc1oc(-c2ccccc2)cc1C(=O)Nc1cccc(/C=C/C(=O)O)c1 the results were BAZ2B block 44.7µM*, JMJD2A Tudor inconclusive, G9a block -49.6%, HP1b binding inh inconclusive, Sfp inh 2.2% and L3MBTL1 block -15.2%.
Screening O=C(NC1CCCCC1)c1ccc2c(c1)N(Cc1cccc(F)c1)C(=O)c1ccccc1S2 returned BAZ2B block 1.5%, JMJD2A Tudor 1.6%, G9a block 8.2%[59 µM] and HP1b binding inh 15.4%.
Screening Cc1ccc2c(c1)S/C(=C/c1ccc[n+](C)c1)N2CCO returned BAZ2B block -35.0%, JMJD2A Tudor 25.1µM*, G9a block 14.1µM*, HP1b binding inh 9.0% and Sfp inh -6.5%.
For CCC(=O)N1N=C(c2ccc(C)o2)CC1c1ccc(N(C)C)cc1 (configuration not stated) the results were BAZ2B block inconclusive, JMJD2A Tudor inconclusive, G9a block 50.1µM*, HP1b binding inh -5.4%, Sfp inh -0.9% and L3MBTL1 block -25.3%.
c1ccc(N2CCN(c3ccccc3)C2c2ccncc2)cc1 was read as BAZ2B block inconclusive, JMJD2A Tudor inconclusive, G9a block inconclusive, HP1b binding inh 7.4% and Sfp inh 79.4µM*.
For COc1ccc(NC(=O)CSc2nnnn2-c2ccccc2F)cc1 the results were BAZ2B block -8.5%, JMJD2A Tudor -11.5%, G9a block inconclusive, HP1b binding inh 19.6%, Sfp inh 19.5% and L3MBTL1 block 5.6%.
`O=C(Nc1c(-c2ccccc2)nc2ccccn12)c1ccc(Br)cc1` gave BAZ2B block 3.0%, JMJD2A Tudor -18.8%, G9a block -3.0%[59 µM] and HP1b binding inh 8.0%.
Screening COc1cc(NC(=S)NC2CC(C)(C)NC(C)(C)C2)c(OC)cc1Cl returned BAZ2B block -30.3%, JMJD2A Tudor -17.7%, G9a block 50.1µM*, HP1b binding inh 37.6%, Sfp inh 8.0% and L3MBTL1 block -9.2%.
Screening Cc1cc2c(cc1C)NC(CC(=O)Nc1ccccc1SC(F)(F)F)C(=O)N2 (configuration not stated) returned BAZ2B block -0.9%, JMJD2A Tudor -1.0%, G9a block 4.6%[59 µM] and HP1b binding inh 31.5%.
`Cc1cc(C)n(C(C)CC(=O)Nc2ccc(C)c(N(C)C)c2)n1` (configuration not stated) gave BAZ2B block -20.6%, JMJD2A Tudor -26.3%, G9a block 5.2%[59 µM] and HP1b binding inh 42.7%.
`CCOC(=O)C(CC)Sc1ncnc2sc3c(c12)CCCC3` (configuration not stated) gave BAZ2B block 180.0%, JMJD2A Tudor 113.8%, G9a block 168.4%[59 µM] and HP1b binding inh 130.5%.
Screening Cc1cc(C)c(NC(=O)C2CCN(c3nnc(C)c4c(C)n(-c5ccccc5)nc34)CC2)c(C)c1 returned BAZ2B block -30.9%, JMJD2A Tudor -29.0%, G9a block -24.5%[59 µM] and HP1b binding inh 8.5%.
For CCCCc1ccc(NC(=O)CSC2=C(C#N)C(c3ccco3)C3=C(CCCC3=O)N2)cc1 (configuration not stated) the results were BAZ2B block inconclusive, JMJD2A Tudor -35.1%, G9a block -9.0%[12.7 µM], HP1b binding inh 4.5%, Sfp inh 7.94µM* and L3MBTL1 block -22.0%.
Cc1nnc(NC(=O)CSc2nc3[nH]ncc3c(=O)[nH]2)s1 was read as BAZ2B block -24.2%, JMJD2A Tudor -7.4%, G9a block 35.5µM*, HP1b binding inh 33.8% and Sfp inh 8.0%.
For CN(C)C1=NC(=O)/C(=C/c2ccc(-c3ccc(S(N)(=O)=O)cc3)o2)S1 the results were BAZ2B block inconclusive, G9a block 7.08µM*, Sfp inh 35.5µM* and L3MBTL1 block -3.1%.
`COc1ccc(C2NC(C(=O)O)Cc3c2[nH]c2ccccc32)cc1OC` (configuration not stated) gave BAZ2B block 2.9%, JMJD2A Tudor 3.16µM*, G9a block inconclusive, HP1b binding inh inconclusive and Sfp inh -14.7%.
For CC(C)c1ccc(N2C(=O)CSC23C(=O)N(C)c2ccccc23)cc1 (configuration not stated) the results were BAZ2B block -19.1%, JMJD2A Tudor -10.0%, G9a block -44.1%[59 µM] and HP1b binding inh 4.6%.
`COc1ccc(C(=O)N/C(=C/c2cccnc2)C(=O)Nc2cccc(C(C)=O)c2)cc1OC` gave BAZ2B block 2.8%, JMJD2A Tudor 56.2µM*, G9a block -0.3%[12.7 µM], HP1b binding inh 0.5% and Sfp inh 16.8%.
